Assay results as given in the supplement of paper PMC3334620.
The full ranking holds about 33,000 sequences; the median of “E-score (-0.5 to 0.5)” is about -0.032, and the highest 2% start at about 0.36. This excerpt belongs to a sample that is enriched for the highest values.

target: T1, Sko1 (UniProt Q02100); assay: PBM E-score (8-mer binding enrichment) (E-score (-0.5 to 0.5)); higher = stronger / more preferred TF binding; conditions: protein concentration: 200 nM; construct: GST-full length
T1 sequence: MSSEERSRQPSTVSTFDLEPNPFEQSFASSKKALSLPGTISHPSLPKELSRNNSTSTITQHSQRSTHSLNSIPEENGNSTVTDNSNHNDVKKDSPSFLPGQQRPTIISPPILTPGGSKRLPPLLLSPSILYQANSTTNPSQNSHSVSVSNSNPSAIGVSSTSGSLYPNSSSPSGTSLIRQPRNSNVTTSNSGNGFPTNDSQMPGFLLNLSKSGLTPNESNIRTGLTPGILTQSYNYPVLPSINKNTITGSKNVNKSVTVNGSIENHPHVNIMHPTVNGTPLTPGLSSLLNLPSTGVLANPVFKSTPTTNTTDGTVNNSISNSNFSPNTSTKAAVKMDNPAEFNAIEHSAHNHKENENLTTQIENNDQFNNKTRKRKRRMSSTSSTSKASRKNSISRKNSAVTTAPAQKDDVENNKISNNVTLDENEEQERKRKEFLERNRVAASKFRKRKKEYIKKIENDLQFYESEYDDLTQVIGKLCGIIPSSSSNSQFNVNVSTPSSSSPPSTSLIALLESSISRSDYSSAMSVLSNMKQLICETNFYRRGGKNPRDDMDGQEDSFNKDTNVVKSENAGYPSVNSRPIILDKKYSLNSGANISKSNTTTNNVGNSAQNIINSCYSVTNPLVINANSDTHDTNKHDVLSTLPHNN
Procedure: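 Universal 'all 10-mer' protein binding microarrays (Agilent AMADID 015681) probed with GST-tagged S. cerevisiae TFs (full-length or DBD) made by in vitro transcription/translation (PURExpress), about 100-200 nM. Bound TF was detected with fluorescent anti-GST. Each ungapped 8-mer (which stands for itself and its reverse complement) is scored by the PBM enrichment score (E-score), a modified Wilcoxon-Mann-Whitney statistic from -0.5 to +0.5, computed with the Universal PBM Analysis Suite. Scale: above 0.35 generally sequence-specific binding.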

Sequence | PBM E-score
ATAATCTA | 0.189
CGCCACAG | -0.198
CACACGCC | 0.0149
GTACGCAC | 0.303
ACTGCCTG | -0.0718
CCGCAACA | 0.165
ACACGTCC | 0.214
AGCGAACC | 0.0124
AAGGTTGT | 0.00278
CAGCTGAC | 0.0244
ATCAGGTG | -0.0909
ATTTCGAA | 0.247
CGTCTAAG | 0.0318
CCTGCGTC | 0.122
ACGGAGCA | -0.116
AGGTATAG | -0.141
GCGCGTCC | -0.15
GACGTTAC | 0.365
ATTACGCG | 0.431
ATTCTATG | 0.0207
ACTGACGC | 0.334
GCACTGCA | 0.0142
AACGTGCA | 0.191
GAAGTCGC | -0.139
AAGGGAGG | -0.244

Sequence | PBM E-score
TAGAGCCA | -0.278
CGTATATC | 0.319
CGTCACAC | 0.437
GGTAATAC | 0.178
ATTTATAG | 0.158
ACACGTGG | 0.356
AGGTATAT | 0.184
GAGGGCGA | -0.265
GGTACGCA | 0.268
ATCGTCAC | 0.385
AGTCGTCA | 0.37
CTTTCGTA | 0.339
AAGCTCGG | -0.169
TACGTACA | 0.477
CGCGAACC | -0.0595
ACGCACGA | 0.295
TCCCGTAA | 0.11
CCTCAGAG | -0.374
ACCCTGAT | -0.0969
AACTCACA | 0.0634
ACGGTTTG | -0.104
CCTATGCC | -0.3
GCAATGAC | 0.374
CGAATACG | 0.406
AACGAGTG | 0.0243

Sequence | PBM E-score
AGCGTACG | 0.214
ACGTACTG | 0.412
AATTCAAA | 0.193
CACGTATC | 0.393
GTAACTTA | 0.262
ACTCCACG | 0.0133
GCACGTAA | 0.459
CTCTTACA | -0.0812
ATAATTTA | 0.222
AACTAAGC | 0.123
GATTGGTA | -0.054
ACAAACCG | -0.0685
AAACGTGG | 0.213
TCTCGCAA | -0.114
CAGAAGAA | 0.0487
ACGTGGCG | 0.368
ATGTCAAT | 0.226
CGTAATCA | 0.452
CAACGTAA | 0.447
ACCTGCGC | -0.192
AGTCATTA | 0.032
AAGGCTGT | -0.282
CTACGAAC | 0.0886
CGTAAGCC | 0.203
TTCATAAA | 0.0982

Sequence | PBM E-score
ATTCCATG | -0.0675
GCGTATCC | 0.142
ACCTATCT | -0.0547
CAAAAAAA | 0.187
GGTCACTA | 0.0129
CTCGTCAC | 0.38
AGCGTAGA | -0.0243
CCGTGACG | 0.396
TATGACGA | 0.475
CGTAGACA | 0.264
ACGATTCG | 0.059
CGTGATGA | 0.36
CGACATCA | 0.355
GTACGTAC | 0.44
CCTACTTA | -0.00728
GCGTCAGC | 0.209
ATGTACGG | -0.046
GGCACGTA | 0.395
ACGTTACG | 0.428
AGGCAATG | 0.00123
ATATCAAC | 0.141
GAACCTCA | -0.069
AAATCTCG | 0.014
GATCGTAA | 0.281
TCAAACGA | 0.102

Sequence | PBM E-score
GGTCAGAC | -0.241
CGTCACGA | 0.443
CCGTCGTC | -0.0549
TCCGTAAA | -0.0256
CATAATAC | 0.3
AAGCACGA | 0.0735
CACGCAAG | 0.3
ACTAGATC | -0.0827
CTACGTAA | 0.489
CGCGTAAG | 0.352
ACAACTAA | 0.161
CGTCAGGA | 0.39
AGCTGATC | -0.0352
AATAACGC | 0.106
ACACTCCT | -0.189
AGAATGAG | 0.0649
GTGACATA | 0.381
ACTTTCGG | 0.0182
GCAACCGC | -0.139
AGATCGAA | 0.0696
GCTCGTGA | -0.116
AGTTGGTG | -0.0352
AATGACAC | 0.258
CCGTATCG | -0.171
AAAACCGG | -0.128

Sequence | PBM E-score
CGGTGACC | -0.172
AAGGTTAA | 0.06
ACACATAC | 0.124
ACTTTACG | 0.379
ACGTATAT | 0.453
CCATCATA | 0.0672
ACGTATCC | 0.389
GGCGTAAC | 0.0903
ACATGACA | 0.217
AATACGTG | 0.458
AATGCCCT | -0.205
CGTCATCA | 0.489
AAGCGGAA | -0.0292
CTGTGCGC | -0.113
AAATGATG | 0.373
ACTTAGCT | -0.211
AGGCCCCG | -0.372
GGACGAAA | -0.0622
AAAAGAAT | 0.115
ACGTGTCC | 0.318
AAGACGCT | -0.168
AACACAAA | 0.0722
ACGCACAG | 0.254
CCGTTTTA | -0.00533
GCTCTAAA | 0.0432

Sequence | PBM E-score
CAAACGTC | 0.329
AACATACG | 0.387
GGTGACGA | 0.422
ACGTGGAC | 0.33
ATAGCGAG | -0.0959
CGGCTACG | 0.243
ACGTGGAT | 0.398
ACGTCCAA | 0.288
AAGACGCG | -0.115
AAAGTCTT | 0.0148
CAAGTACG | 0.135
CTTACGGA | 0.0115
GCAGTAGA | -0.0999
TCACGTAA | 0.472
AACGTAAA | 0.425
AAGTTCTC | -0.203
ACCACGGA | -0.247
GCATCTCC | -0.341
AATGTCGA | 0.217
TAACGCCA | 0.144
AATGGCGT | 0.387
ACGTGCCG | 0.243
GACCACAA | -0.165
